Assay results as given in PubChem BioAssay (EPA / NIEHS).
Values joined by “and” are separate entries in the source; they are usually repeats but may differ in a detail not shown here. Identical values can stand only once. The source holds several records for some structures; these can differ, active in one and inactive in another. Active and inactive are the calls of the source. The calls were made as follows: active = hit-call score of the fitted dose curve at least 0.9, where 1 is the maximum; inactive = score below 0.9.

What was measured:
[1] = read-out: Monocyte Chemoattractant Protein-1 (MCP1), CCL2 (gene 6347); assay: BSK_SAg_MCP1: BioMAP Diversity Plus: SAg Assay for Monocyte Chemoattractant Protein-1 (MCP1) Biomarker Activity (AID 2283090); details: primary human HUVEC with PBMC; actives raise or lower the signal
How it was run: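 Values derive from bidirectional fitting of ELISA-measured MCP1 against DMSO controls. Readings were taken 24 h after dosing human vascular endothelial cells co-cultured with peripheral blood mononuclear cells under superantigen stimulation.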

[2] = read-out: E-selectin (Homo sapiens) (UniProt P16581); assay: BSK_SAg_Eselectin: BioMAP Diversity Plus: SAg Assay for Eselectin Biomarker Activity (AID 2283091); details: primary human HUVEC with PBMC; actives raise or lower the signal
How it was run: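 Endpoint values derive from bidirectional fitting relative to DMSO, using ELISA-measured E-selectin in a human vascular co-culture (umbilical vein endothelium plus PBMC) sampled 24 h after dosing.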

[3] = read-out: Monokine induced gamma interferon (MIG), CXCL9 (gene 4283); assay: BSK_SAg_MIG: BioMAP Diversity Plus: SAg Assay for Monokine induced gamma interferon (MIG) Biomarker Activity (AID 2283092); details: primary human HUVEC with PBMC; actives raise or lower the signal
How it was run: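 Endothelial cells and PBMC were co-cultured, exposed to test chemicals, and sampled 24 h later. MIG was measured by ELISA, and responses were fitted in both directions relative to DMSO.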

[4] = BSK_SAg_PBMCCytotoxicity: PBMC Cytotoxicity Assessment in the BioMAP Diversity Plus: SAg Assay (AID 2283093); details: primary human HUVEC with PBMC;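 also: PBMC viability measured as Alamar Blue reduction fluorescence at 546/580 nm; fitted both ways against DMSO so a hit may be loss or gain of signal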;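 as to AC50: PBMC superantigen activated with SEB plus TSST-1 one hour after compound addition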
How it was run: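 Alamar Blue reduction (6 h, ex/em 546/580 nm) read after 90 h culture of PBMC pre-dosed 1 h then stimulated with SEB plus TSST-1, 20 ng/mL each. Gain or loss of signal fitted relative to DMSO.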

[5] = read-out: Interleukin-8 (IL8), CXCL8 (gene 3576); assay: BSK_SAg_IL8: BioMAP Diversity Plus: SAg Assay for Interleukin-8 (IL8) Biomarker Activity (AID 2283094); details: primary human HUVEC with PBMC; actives raise or lower the signal
How it was run: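 HUVEC/PBMC co-culture, 24 h post-dose; IL-8 by ELISA. Gain or loss of signal fitted bidirectionally vs DMSO baseline.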

[6] = BSK_SAg_Proliferation: Cell Proliferation Assessment in the BioMAP Diversity Plus: SAg Assay (AID 2283095); details: primary human HUVEC with PBMC;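 also: relative cell number as total protein by SRB absorbance in sub-confluent culture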
How it was run: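 HUVEC/PBMC co-culture, 96-well. TCA-fixed (10%), 0.1% SRB stain, A560 at 96 h. Protein content used as viability readout; bidirectional fitting vs DMSO control.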

[7] = BSK_SAg_SRB: Viability Assessment in the BioMAP Diversity Plus: SAg Assay (AID 2283096); details: primary human HUVEC with PBMC;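 also: cells read one day after compound addition; hits may be either gain or loss of signal compared with DMSO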
How it was run: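 SRB absorbance at 560 nm served as the viability read-out. Cells (HUVEC plus peripheral blood mononuclear cells) were TCA-fixed and stained 24 h post-dosing; activity fitted in both directions against DMSO controls.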

Measured: AC50

Sequence of E-selectin (Homo sapiens) (P16581 whole entry, looked up): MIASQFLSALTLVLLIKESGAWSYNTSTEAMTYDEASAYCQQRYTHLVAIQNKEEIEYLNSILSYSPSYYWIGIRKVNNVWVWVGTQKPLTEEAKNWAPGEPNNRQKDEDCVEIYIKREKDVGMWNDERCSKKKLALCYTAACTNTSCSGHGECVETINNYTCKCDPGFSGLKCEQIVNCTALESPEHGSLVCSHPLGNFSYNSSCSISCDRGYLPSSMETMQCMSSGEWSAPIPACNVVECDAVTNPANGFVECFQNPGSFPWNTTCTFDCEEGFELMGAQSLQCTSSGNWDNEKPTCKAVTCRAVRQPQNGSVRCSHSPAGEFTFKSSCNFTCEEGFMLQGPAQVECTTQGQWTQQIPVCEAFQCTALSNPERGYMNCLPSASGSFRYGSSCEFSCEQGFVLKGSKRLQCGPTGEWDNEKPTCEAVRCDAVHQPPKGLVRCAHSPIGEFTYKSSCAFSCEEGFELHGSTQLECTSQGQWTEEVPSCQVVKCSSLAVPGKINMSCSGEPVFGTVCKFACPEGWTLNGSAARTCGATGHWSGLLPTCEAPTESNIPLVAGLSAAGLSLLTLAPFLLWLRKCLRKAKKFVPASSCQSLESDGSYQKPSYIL

CCCCCCOC(=O)CCCCC(=O)OCCCCCC
inactive: all assays above

CCN1CN(CC)CN(CC)C1
active: [6] 36.3 µM
inactive: all other assays above

Nc1nc(N)nc(-c2ccccc2)n1
inactive: all assays above

O=C(O)C(F)(F)C(F)(F)C(F)(F)C(F)(F)C(=O)O
inactive: all assays above

CCCCCCCCCCCC(=O)N(C)CC(=O)O
inactive: all assays above

CCOC(=O)C1=NOC(c2ccccc2)(c2ccccc2)C1
inactive: all assays above

CC=C(C)C=CC=C(C)C
inactive: [3] | [4] | [7]
active: [1] 2.58 µM | [2] 23.4 µM | [5] 6.5 µM | [6] 26.5 µM

CCCCCCCCCCCC(C)=O
inactive: [3] | [7]
active: [1] 31.1 µM | [2] 33.3 µM | [4] 32 µM | [5] 33.8 µM | [6] 34 µM

CC1=CC=C(C(C)C)CC1
inactive: all assays above

Cc1c(O)cccc1O
active: [4] 31 µM | [6] 31 µM
inactive: all other assays above

C1CNCCN1
inactive: all assays above

c1ccc2c(c1)[nH]c1ccccc12
active: [5] 2.72 µM
inactive: [1] | [2] | [3] | [4] | [5] | [6] | [7]

c1ccc(Nc2cccc3ccccc23)cc1
active: [1] 29.4 µM and 30.4 µM | [2] 31.8 µM and 33.5 µM | [4] 34.3 µM and 36.9 µM | [5] 31.1 µM and 30.7 µM | [6] 31.3 µM and 30.4 µM | [7] 28.7 µM and 30.3 µM
inactive: [3]

C[N+](C)(C)CCCNS(=O)(=O)C(F)(F)C(F)(F)C(F)(F)C(F)(F)C(F)(F)C(F)(F)C(F)(F)C(F)(F)F
inactive: [1] | [2] | [3] | [4] | [5] | [6]
active: [4] 51.3 µM | [6] 46.5 µM | [7] 43.5 µM and 46.5 µM

CC(C)CCCCCOC(=O)CS
inactive: all assays above

O=C(Cl)c1c(Cl)c(Cl)c(C(=O)Cl)c(Cl)c1Cl
inactive: all assays above

C=CC(=O)NC(C)(C)C
inactive: all assays above

C=CC(=O)OCCCCCCOC(=O)C=C
active: [1] 11 µM | [2] 5.55 µM | [3] 7.05 µM | [4] 3.97 µM | [5] 0.714 µM | [6] 0.89 µM | [7] 20 µM

c1ccc2sc(SSN3CCOCC3)nc2c1
active: [4] 20 µM | [6] 8.5 µM
inactive: all other assays above

CCC1(C)C(=O)N(Cl)C(=O)N1Cl (centres undefined)
inactive: all assays above

CCCC(C)C(=O)OCC (centres undefined)
inactive: all assays above

C=C(C)C(=O)OCCCCCCCCCCCC
inactive: all assays above

CCOC(=O)/C=C\C(=O)OCC
active: [2] 20 µM
inactive: all other assays above

COc1ccc(C(=O)/C(Br)=C\C(=O)O)cc1
active: [1] 20 µM | [2] 7.92 µM and 7.11 µM | [3] 35.2 µM and 34.5 µM | [4] 12 µM and 7.54 µM | [5] 3.97 µM | [6] 6.87 µM and 2.13 µM | [7] 25.9 µM and 31.6 µM
inactive: [5]

CCc1cccc(C)c1N(C(=O)CS(=O)(=O)O)C(C)COC (centres undefined)
inactive: all assays above

CC/C=C\CCOC(=O)c1ccccc1O
inactive: [3] | [5]
active: [1] 28.5 µM | [2] 29.7 µM | [4] 33.3 µM | [6] 31.2 µM | [7] 30.7 µM

O=C(Oc1ccccc1)c1ccccc1C(=O)Oc1ccccc1
active: [6] 20 µM
inactive: all other assays above

CCCCC1C(=O)N(c2ccccc2)N(c2ccccc2)C1=O
inactive: all assays above

O=C1CCCCCCCCCCCN1
inactive: all assays above

CC(C)c1cccc(C(C)C)c1N
inactive: all assays above
